# T1: GIGYF2 507-602 GYF (domain begin residue: 507, domain end residue: 602), Q6Y7W6
# T1 chain: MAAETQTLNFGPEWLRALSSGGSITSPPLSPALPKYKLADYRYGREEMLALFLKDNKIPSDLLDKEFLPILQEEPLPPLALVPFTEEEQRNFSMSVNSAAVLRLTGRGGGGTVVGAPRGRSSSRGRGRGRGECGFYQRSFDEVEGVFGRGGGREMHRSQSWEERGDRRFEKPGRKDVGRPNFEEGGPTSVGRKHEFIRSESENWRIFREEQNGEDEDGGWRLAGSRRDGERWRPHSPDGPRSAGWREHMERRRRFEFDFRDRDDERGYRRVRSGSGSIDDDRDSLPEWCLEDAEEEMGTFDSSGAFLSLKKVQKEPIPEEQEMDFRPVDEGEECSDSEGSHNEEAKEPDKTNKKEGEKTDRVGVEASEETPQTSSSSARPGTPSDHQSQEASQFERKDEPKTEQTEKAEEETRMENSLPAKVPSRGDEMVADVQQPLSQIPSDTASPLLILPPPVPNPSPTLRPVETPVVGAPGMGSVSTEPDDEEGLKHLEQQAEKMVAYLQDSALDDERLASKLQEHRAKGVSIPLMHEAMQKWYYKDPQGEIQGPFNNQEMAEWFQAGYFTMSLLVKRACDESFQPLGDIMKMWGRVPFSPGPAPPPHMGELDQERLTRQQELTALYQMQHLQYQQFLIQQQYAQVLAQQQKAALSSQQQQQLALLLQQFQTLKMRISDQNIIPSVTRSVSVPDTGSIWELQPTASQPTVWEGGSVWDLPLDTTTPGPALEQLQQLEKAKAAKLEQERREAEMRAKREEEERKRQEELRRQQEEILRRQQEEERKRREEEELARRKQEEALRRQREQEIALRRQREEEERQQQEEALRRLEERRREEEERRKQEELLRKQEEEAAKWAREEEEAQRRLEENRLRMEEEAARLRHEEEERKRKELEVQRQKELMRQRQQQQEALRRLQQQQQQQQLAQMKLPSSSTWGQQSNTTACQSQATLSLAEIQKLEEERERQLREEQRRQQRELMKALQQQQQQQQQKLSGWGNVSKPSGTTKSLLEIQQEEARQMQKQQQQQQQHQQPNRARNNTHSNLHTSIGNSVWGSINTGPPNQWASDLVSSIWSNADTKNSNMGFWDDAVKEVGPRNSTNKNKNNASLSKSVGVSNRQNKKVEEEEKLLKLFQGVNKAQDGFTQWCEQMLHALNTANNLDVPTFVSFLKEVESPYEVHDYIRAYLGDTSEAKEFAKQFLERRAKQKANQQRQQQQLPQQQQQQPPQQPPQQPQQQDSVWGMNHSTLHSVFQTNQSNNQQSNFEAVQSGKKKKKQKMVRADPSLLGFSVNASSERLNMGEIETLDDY
# T2: GGA1 1-157 VHS (domain begin residue: 1, domain end residue: 157), Q9UJY5
# T2 chain: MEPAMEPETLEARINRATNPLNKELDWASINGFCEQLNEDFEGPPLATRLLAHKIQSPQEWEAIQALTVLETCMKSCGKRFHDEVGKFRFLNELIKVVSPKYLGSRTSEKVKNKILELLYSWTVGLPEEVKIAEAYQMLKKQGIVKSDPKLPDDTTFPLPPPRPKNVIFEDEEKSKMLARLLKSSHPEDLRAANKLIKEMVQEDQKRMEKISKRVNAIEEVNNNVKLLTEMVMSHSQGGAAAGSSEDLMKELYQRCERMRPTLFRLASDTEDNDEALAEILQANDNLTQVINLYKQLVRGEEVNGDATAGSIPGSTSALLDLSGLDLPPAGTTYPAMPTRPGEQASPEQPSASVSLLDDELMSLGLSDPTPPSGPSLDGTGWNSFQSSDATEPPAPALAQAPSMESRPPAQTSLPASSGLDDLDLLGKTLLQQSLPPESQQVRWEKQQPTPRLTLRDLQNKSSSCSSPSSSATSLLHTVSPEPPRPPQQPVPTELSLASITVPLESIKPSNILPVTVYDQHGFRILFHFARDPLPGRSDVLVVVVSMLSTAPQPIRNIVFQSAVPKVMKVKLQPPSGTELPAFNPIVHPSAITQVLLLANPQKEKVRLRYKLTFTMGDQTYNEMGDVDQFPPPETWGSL
# T3: FRS3 12-117 IRS (domain begin residue: 12, domain end residue: 117), O43559
# T3 chain: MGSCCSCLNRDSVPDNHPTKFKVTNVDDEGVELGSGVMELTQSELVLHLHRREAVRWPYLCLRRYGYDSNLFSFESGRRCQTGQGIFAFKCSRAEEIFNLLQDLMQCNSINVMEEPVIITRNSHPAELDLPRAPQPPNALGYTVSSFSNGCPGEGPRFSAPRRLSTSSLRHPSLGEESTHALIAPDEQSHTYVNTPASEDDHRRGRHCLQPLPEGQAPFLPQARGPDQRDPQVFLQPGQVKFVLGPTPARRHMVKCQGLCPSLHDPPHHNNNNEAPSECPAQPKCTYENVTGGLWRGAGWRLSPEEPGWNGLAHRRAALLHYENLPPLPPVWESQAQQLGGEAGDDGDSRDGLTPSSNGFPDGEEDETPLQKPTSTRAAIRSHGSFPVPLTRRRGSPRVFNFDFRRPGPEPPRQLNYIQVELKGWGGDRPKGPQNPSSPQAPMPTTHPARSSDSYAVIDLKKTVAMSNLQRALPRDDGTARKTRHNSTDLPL
# T4: GNA14 2-355 G-alpha (domain begin residue: 2, domain end residue: 355), O95837
# T4 chain: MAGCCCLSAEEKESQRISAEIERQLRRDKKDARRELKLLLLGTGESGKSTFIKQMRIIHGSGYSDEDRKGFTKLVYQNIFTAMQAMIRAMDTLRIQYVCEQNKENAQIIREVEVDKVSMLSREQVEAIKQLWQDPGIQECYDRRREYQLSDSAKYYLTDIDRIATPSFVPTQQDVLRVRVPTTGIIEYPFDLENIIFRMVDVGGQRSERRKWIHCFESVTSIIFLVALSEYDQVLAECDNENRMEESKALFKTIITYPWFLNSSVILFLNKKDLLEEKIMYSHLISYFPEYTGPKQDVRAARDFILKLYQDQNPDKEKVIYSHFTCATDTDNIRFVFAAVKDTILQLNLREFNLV
# T5: FKBP3 109-224 FKBP_C (domain begin residue: 109, domain end residue: 224), Q00688
# T5 chain: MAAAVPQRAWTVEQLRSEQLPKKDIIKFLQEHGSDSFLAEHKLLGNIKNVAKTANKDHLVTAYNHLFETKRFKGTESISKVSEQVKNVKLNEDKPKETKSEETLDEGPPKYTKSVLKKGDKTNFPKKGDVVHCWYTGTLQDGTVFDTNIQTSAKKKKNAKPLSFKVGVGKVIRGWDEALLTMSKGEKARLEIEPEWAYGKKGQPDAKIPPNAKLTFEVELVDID
# Tests used:
# Experiment in all cases: phage ELISA signal ratio (GST-PRM binding over GST background); higher = stronger binding of peptide-phage to the PRM
# [1] = target: GGA3 579-723 Alpha_adaptinC2 (domain begin residue: 579, domain end residue: 723)
# In short: (§1)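 Five rounds of selection were carried out against human peptide recognition domains fused to the C-terminus of glutathione S-transferase (GST) and expressed in 96-well plates. The M13 phage library presented randomized hexadecapeptides, cysteine-free and glycine-flanked, on the gene-8 major coat protein. For each value, the phage ELISA signal on the GST-domain fusion was divided by the signal on GST alone.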
# [2] = target: T1, GIGYF2 507-602 GYF (domain begin …
# In short: as §1
# [3] = target: GGA3 1-153 VHS (domain begin residue: 1, domain end residue: 153)
# In short: as §1
# [4] = target: T2, GGA1 1-157 VHS (domain begin residue: …
# In short: as §1
# [5] = target: T3, FRS3 12-117 IRS (domain begin residue: …
# In short: as §1
# [6] = target: T4, GNA14 2-355 G-alpha (domain begin …
# In short: as §1
# [7] = target: T5, FKBP3 109-224 FKBP_C (domain begin …
# In short: as §1
binder,measurement,setting,value
ASQWEWDDWLYIHSQT,phage ELISA signal ratio,[1],7.22
EGMGPPGFWVGSDLRG,phage ELISA signal ratio,[2],14.7
MEPFTTWDQLPWWMQE,phage ELISA signal ratio,[3],12.9
ARDLPPGFVMSPENAM,phage ELISA signal ratio,[2],11.7
DEWGQWQLHESVFLME,phage ELISA signal ratio,[1],27.9
VNNQWDNDVPMLSMFA,phage ELISA signal ratio,[4],16.4
PQGTWFTIIQEPSQHD,phage ELISA signal ratio,[5],5.78
MTWWVAPWNESLDLWE,phage ELISA signal ratio,[5],10.5
QPPPGWVPSTELLEFL,phage ELISA signal ratio,[2],23.1
MDWTILDFPYQNWPRS,phage ELISA signal ratio,[3],13.9
HSQWWVGPEQPWGQVQ,phage ELISA signal ratio,[3],12.2
HDFYIPYMYQDVTMIM,phage ELISA signal ratio,[4],6.03
AMTPPGFPHNTQMIRA,phage ELISA signal ratio,[2],16.9
QPDQIRFGPYISFSAI,phage ELISA signal ratio,[6],24.3
EYLQIPVHHVDGIWSV,phage ELISA signal ratio,[3],10.8
VGQGVFLDWKPGRDVN,phage ELISA signal ratio,[7],17.5
same,phage ELISA signal ratio,[5],10.6
NMFMPPGFAPQQVQMH,phage ELISA signal ratio,[2],13.9
PQIQWYMDDILLVPTI,phage ELISA signal ratio,[4],15.5
SEVHPPGFAQEHHIMQ,phage ELISA signal ratio,[2],23.9
RFPPGMMQQLPQYADS,phage ELISA signal ratio,[2],29.9
QRPPGNWGEVTQVPIL,phage ELISA signal ratio,[2],9.77
QTDDPMWIPHQWFQAG,phage ELISA signal ratio,[3],23.1
QHLWHWEDTDYYEWSE,phage ELISA signal ratio,[3],20.1
HLDQPPWWTLQEWASH,phage ELISA signal ratio,[3],12.2
EVWWQGPEEDWMQTYL,phage ELISA signal ratio,[3],11.9
QTMTWEARDPSKMLEL,phage ELISA signal ratio,[4],12.5
DEILLHLPWAAMHWEG,phage ELISA signal ratio,[4],22.3
TMHHDDQLLDLYSVRK,phage ELISA signal ratio,[4],18.5
PDAMPLWHGHHVVPVY,phage ELISA signal ratio,[4],18.9
